Screening data (PubChem BioAssay)
KKLEB cytotox – reduces viability of KKLEB cystic fibrosis airway cells | KKLEB CF airway cells viability, ATPlite luminescence, overnight; stronger effect = lower value; cells stimulated with P. aeruginosa culture filtrate | activity change (cytotoxicity), % at 5 µM | 360,000 compounds, 0.36% hits;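 active = corrected activity change at or below -50% at 5 µM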
Peg3 promoter – inhibitors of Peg3 promoter | 360,000 compounds, 1.7% hits | HeLa PEG-Prom luciferase reporter, luminescence, overnight | AID 588405 | inhibition, % at 20 µM;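 active = inhibition of at least 50% at 20 µM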
CF NFkB inh – inhibitors of cystic fibrosis induced NF-kB; KKLEB NF-kB-GFP reporter, PAF-induced, GFP fluorescence overnight; AID 588850; 360,000 compounds, 0.86% hits; inhibition, % at 5 µM;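 active = at least 50% inhibition at 5 µM, scaled per plate between neutral and stimulator controls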;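 note: PAF is a Pseudomonas aeruginosa culture filtrate used as stimulus; plate controls were PAF-stimulated DMSO wells for no effect and unstimulated DMSO wells for full effect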
LMP1 NFkB inh – inhibitors of Epstein-Barr LMP1-induced NF-kappaB reporter; LMP1-induced NF-kappaB luciferase reporter cells, luminescence; inhibition, % at 12.5 µM; 350,000 compounds, 0.69% hits; in the data active = inhibition above about 41%;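 note: 0% = neutral control wells and 100% = reference inhibitor control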
TRPM1 prom inh – MITF TRPM1 promoter inhibition in SK-MEL-5 cells | SK-MEL-5 TRPM1 promoter luciferase, 24 h | inhibition, % at 12.5 µM | 330,000 compounds, 0.83% hits | AID 488899;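 active = mean inhibition across replicates of 60% or more, whatever share of single replicates reaches that level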
HIF-2a block – blocks HIF-2a reporter activity; 786-0 RCC cells HIF-2a reporter, luciferase luminescence, overnight; inhibition, % at 18.8 µM; 360,000 compounds, 0.72% hits; AID 624352;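 active = inhibition of the luminescence signal of 40% or more relative to plate controls, in a single-dose primary screen at 18.75 µM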
Starred values were filed as active, the others as inactive; . = no result shown. An excerpt weighted towards active compounds, which were near 3% of everything screened.

SMILES	KKLEB cytotox	Peg3 promoter	CF NFkB inh	LMP1 NFkB inh	TRPM1 prom inh	HIF-2a block
COc1ccc2oc(=Nc3ccccc3)c(-c3nc4ccccc4[nH]3)cc2c1	-67*	-155	-15	-31	-11	-213
Cc1cc(C(=O)CCC(=O)Nc2cccc(F)c2)c(C)s1	-4	-33	18	-4	.	-25
N#CC1=C(N)N2C(=C(C#N)C1c1cccc(Br)c1)Nc1ccccc12 (stereo not drawn)	-50*	40	42	52*	51	3
COc1ccc(CNC(=O)COC(=O)[C@@H]2CCCN2C(=O)c2cccs2)cc1	-2	3	20	45*	3	-6
O=C(NCc1cccs1)c1csc(COCCO)n1	12	5	-4	.	.	-26
CCOc1ccc(-c2cn3ccccc3n2)cc1	-51*	-83	-25	33	19	-79
CCNS(=O)(=O)c1ccc(CCC(=O)Nc2cc(Cl)ccc2Oc2ccccc2)cc1	-14	63*	15	6	25	24
O=C(Nc1nnc(N2CCCCCC2)s1)c1cc(-c2ccc(Br)cc2)on1	-6	-9	14	86*	-18	3
O=C1NC(c2cccc(OCc3ccccc3)c2)Nc2ccccc21 (stereo not drawn)	-11	-22	32	61*	26	4
O=c1oc2ccccc2c(NC(c2ccccc2)c2ccccc2)c1[N+](=O)[O-]	0	35	9	12	-8	10
COc1ccc(N2CCN(CCNC(=O)c3c(C)cc(=O)oc3C)CC2)cc1	3	-3	-9	51*	-8	7
COc1cc2c(-c3ccccc3O)nc3c(c(C)nn3-c3ccccc3)c2cc1OC	12	57*	-11	-14	1	14
CCCCNc1c(-c2cccnc2)nc2nc(C)cc(C)n12	.	.	.	.	.	14
COc1ccc(CC(=O)N(CCC2=CCCCC2)c2c(N)n(Cc3ccccc3)c(=O)[nH]c2=O)cc1	0	17	-14	6	.	13
CC12CCC(=O)C=C1CCC1C3CC(O)C(O)(C(=O)CO)C3(C)CC(O)C12F (stereo not drawn)	-7	-6	78*	1	-1	13
Cc1ccc(NC(=O)c2nc[nH]c2C(=O)N2CCN(C(=O)OC(C)(C)C)CC2)cc1	16	-10	-12	-3	-5	-17
CN(C)C(=O)c1cc(Cl)ccc1Sc1cc(Cl)ccc1Cl	5	15	-1	-18	-3	19
O=C(N/N=C/c1ccc([N+](=O)[O-])s1)C(O)c1ccccc1 (stereo not drawn)	1	11	-16	-5	69*	-6
COc1ccc(CCNC(=O)c2cc3c(=O)n4ccccc4nc3n(Cc3ccco3)c2=N)cc1OC	6	73*	-5	3	0	-41
CC12CCCC[C@@H]1CCC1C2CCC2(C)C1CC[C@@]2(O)CNCCO (stereo partly drawn)	-9	110*	19	3	-19	10
C[C@@H](OC(=O)c1[nH]cnc1C(=O)N1CCc2ccccc2C1)c1ccccc1	-7	-1	0	85*	13	7
Cc1cc(C)cc(NC(=O)C2CCN(S(=O)(=O)c3ccc4c(c3)NC(=O)C(C)S4)CC2)c1 (stereo not drawn)	0	42	16	2	1	10
Cc1noc(C)c1NC(=O)N(C)C[C@H]1OCc2cnnn2CCCC(=O)N([C@H](C)CO)C[C@H]1C	-1	-8	-14	.	.	11
COc1ccc(C=Cc2ccc3ccccc3n2)c(OC)c1	-37	-57	1	45*	.	11
S=C(N/N=C/c1ccc2ncccc2c1)Nc1cccnc1	10	20	3	55*	33	18
Cc1cc(CN(Nc2ccccc2)c2ccccc2)cc(C)n1	3	17	-6	3	.	11
CCOc1ccc(/C=C/C(=O)c2ccccc2)cc1OC	-12	-203	0	-6	-45	-145
CCc1nc2ccc(C(=O)NCCCN(C)C)cn2c1N(CC)CCOC	5	-9	-29	.	.	13
